CCT chaperon mod: High-Throughput Screening for Modulators of Cytosolic Chaperonin Activity. activity change, % (no concentration beside the values), hits read low. 360,000 tested, 0.3% active. AID 651819, 2012. purified chaperonin ATPase assay, HTRF ADP detection, 30 min; in the data active means activity change below about -30%
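Enzyme 40 or 20 nM (batch-dependent) in Tris pH 7.4/KCl/MgCl2/DTT; cpd 76 uM single point; ATP 10 uM; 30 min 37 °C; Transcreener ADP HTRF detection, 30 min RT; ratio 665/615.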
MmCpn inh: Inhibitors of TCP-1 ring complex (TRiC) of Methanococcus maripaludis (MmCpn): qHTS; Chaperonin Mm-Cpn (Methanococcus maripaludis); purified Mm-Cpn ATPase, ADP Transcreener TR-FRET; Potency, µM (doses to about 76.9 µM), without a hit: top-dose activity, negative = inhibition, actives largely listed as inhibitors; 330,000 tested, 0.031% active; further: potency means the concentration at half of the fitted maximal effect; nearly all actives have a fitted effect of over 80% in size
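TR-FRET (320 nm excitation; 590 and 665 nm emission) reports ADP made from 10 uM ATP by 25 nM enzyme; compounds were preincubated 10 min, reaction run 30 min, both at 37°C.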
Sfp PPTase inh: qHTS Assay for Inhibitors of Bacillus subtilis Sfp phosphopantetheinyl transferase (PPTase); 4'-phosphopantetheinyl transferase ffp (Bacillus subtilis), Q9F4F7; Biochemical Sfp PPTase activity, qHTS; Potency, µM, for the others: largest response in the series, negative = inhibition, actives largely listed as inhibitors; 310,000 tested, 3.5% active; AID 1490, 2009;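 further: the enzyme is Sfp with the accession as filed and its product quenches rhodamine fluorescence; potency means the concentration at half of the fitted maximal effect; 0% = enzyme reaction without inhibitor and -100% = no enzyme wells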
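Step 1, compound plus 15 nM Sfp-PPTase, 15 min, room temperature. Step 2, add rhodamine-CoA (5 uM) and BHQ-2-YbbR (12.5 uM). Step 3, read 525/598 nm fluorescence at 0 and 30 min.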
VDR inhibitor: Inhibitors of the vitamin D receptor (VDR): qHTS; Vitamin D3 receptor (Homo sapiens), P11473; VDR-SRC2-3 peptide fluorescence polarization, 2 h; Potency, µM, for inactives: max response, negative = inhibition, actives largely listed as inhibitors; 400,000 tested, 0.93% active; AID 504847, 2011; further: potency means the concentration at half of the fitted maximal effect
Target sequence (P11473 whole entry, looked up): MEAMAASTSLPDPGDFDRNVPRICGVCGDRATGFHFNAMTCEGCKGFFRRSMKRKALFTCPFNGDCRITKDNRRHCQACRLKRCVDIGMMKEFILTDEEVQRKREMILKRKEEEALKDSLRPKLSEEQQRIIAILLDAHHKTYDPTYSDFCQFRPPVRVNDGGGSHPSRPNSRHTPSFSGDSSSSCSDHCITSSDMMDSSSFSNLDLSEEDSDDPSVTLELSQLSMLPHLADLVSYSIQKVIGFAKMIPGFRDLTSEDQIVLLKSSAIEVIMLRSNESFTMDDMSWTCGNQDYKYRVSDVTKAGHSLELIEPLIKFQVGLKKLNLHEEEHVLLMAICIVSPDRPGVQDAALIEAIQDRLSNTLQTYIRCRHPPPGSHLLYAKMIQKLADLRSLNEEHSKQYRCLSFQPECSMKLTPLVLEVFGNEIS
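Fluorescence polarization assay of small-molecule disruption of VDR binding to coregulator peptide SRC2-3. Compounds and controls pin-transferred, then read after 2 h incubation at ambient room temperature.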
G9a inh: qHTS Assay for Inhibitors of Histone Lysine Methyltransferase G9a. Histone-lysine N-methyltransferase EHMT2 (Homo sapiens), Q96KQ7. G9a H3K9 monomethylation, AlphaScreen, 2 h. Potency, µM (highest dose often 102 µM), for the others: at the top dose activity, negative = inhibition, most hits filed as inhibitors. 350,000 tested, 8.8% active. AID 504332, 2011; further: potency means the concentration at half of the fitted maximal effect; nearly all actives have a fitted effect of over 75% in size
Target sequence (Q96KQ7 913-1193 limits assumed): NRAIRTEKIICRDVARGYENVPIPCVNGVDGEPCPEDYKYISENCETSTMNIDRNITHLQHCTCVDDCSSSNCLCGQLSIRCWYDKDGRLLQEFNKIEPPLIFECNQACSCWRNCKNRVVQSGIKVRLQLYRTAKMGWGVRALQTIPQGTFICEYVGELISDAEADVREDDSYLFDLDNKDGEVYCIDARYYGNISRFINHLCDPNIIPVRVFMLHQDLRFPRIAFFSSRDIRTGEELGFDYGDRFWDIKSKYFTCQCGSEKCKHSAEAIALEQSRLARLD
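Using a bead-based AlphaScreen, monomethylated H3K9 product from 2 h room-temperature reactions (G9a 20 nM, peptide 500 nM, SAM 20 uM) was detected with 0.5 ug/mL rabbit anti-H3K9me1 antibody.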
PLK1 PBD inh: qHTS for Inhibitors of PLK1-PDB (polo-like kinase 1 - polo-box domain): Primary Screen. Serine/threonine-protein kinase PLK1 (Homo sapiens), P53350. Plk1 PBD binding of FITC phosphopeptide, fluorescence polarization. Potency, µM, without a hit: max response, negative = inhibition, most hits filed as inhibitors. 360,000 tested, 2.8% active. AID 720504, 2013; further: potency means the concentration at half of the fitted maximal effect; series mostly up to about 57 µM; nearly all actives have a fitted effect of over 65% in size
Active calls of the source: *; ? = inconclusive; / = not tested or not shown; ! = a repeat was not active; [ ] = another dose, or the depositor's remark. The list is not random: actives were taken first. Their share in the collection is about 10%. Unless noted, the call rests on the fitted dose curve; in most records, active means well fitted curve in the direction sought with a large enough effect; inconclusive means small, poorly fitted or top-dose-only effect, or another doubt; inactive means no such curve, though single readings can be large; an effect the other way counts as inactive or inconclusive. Unless noted, on the % scale 0 is the no-effect control and ±100 the full control effect.

SMILES	CCT chaperon mod	MmCpn inh	Sfp PPTase inh	VDR inhibitor	G9a inh	PLK1 PBD inh
COC(=O)c1ccc(CSc2nc3ccccc3c(=O)n2-c2ccc(OC)c(OC)c2)o1	3	0%	?	-11%	-8%[12.7 µM]	-8%
CCOC(=O)c1ccc([N+](=O)[O-])c(CS(=O)(=O)c2ccc(Cl)cc2)c1	-1	0%	14%	10%	-17%[2.33 µM]	1%
CCOCCn1ccc2c(OCC(=O)Nc3ccc(OC(F)(F)F)cc3)cccc2c1=O	/	/	/	15%	2%[59 µM]	/
Cc1ccc(CCNC(=O)c2cc(C)nn2-c2ccccc2)cc1	-1	3%	16%	6%	1%	0%
COc1c(F)c(F)c(C(=O)O)c(Nc2ccccc2)c1F	-78*	0%	16%	-8%	-25%	1%
Cc1nn(CCC(=O)NNC(=S)Nc2ccc(Cl)cc2)c(C)c1[N+](=O)[O-]	-2	-2%	3%	7%	10µM*	?
Cc1ccc(C(=O)COC(=O)c2cc(=O)[nH]c3ccccc23)cc1C	-3	-10%	6%	-2%	28µM*	-6%
CCN1CCN(c2oc(-c3ccc(COc4ccc(C)cc4)o3)nc2C#N)CC1	/	/	/	1%	?	/
CC(C)(C)c1ccc(-c2noc(CCC(=O)Nc3cccc(Cl)c3)n2)cc1	/	/	/	2%	?	/
Cc1cccc2c1NC(=O)C2=Nc1ccc(Cl)cc1	2	-2%	-4%	-15%	12%	-7%
O=C(O)c1ccccc1CSc1nnc2c(n1)[nH]c1ccccc12	-2	6%	56µM*	-4%	/	?
COc1cc(/C=C2\SC(=Nc3ccccc3)NC2=O)cc(Cl)c1O	-9	-4%	-10%	5%	45µM*	79%
O=C(O)c1cc(-c2ccc(/C=N/Nc3ccc(Cl)cc3)o2)ccc1Cl	0	-2%	-21%	-29%	?	30µM*
COc1ccc(N2CC(NC(=O)/C=C\c3ccccc3)CC2=O)cc1 (stereo unspecified)	/	/	/	4%	-7%[59 µM]	/
Cc1ccc(OCC(=O)NC2=NCCS2)cc1	0	0%	11%	-5%	/	-9%
CC1(C)CC(=O)C(N=Nc2cccc([N+](=O)[O-])c2)=C(O)C1	-1	0%	-4%	-4%	50µM*	-10%
O=C(Nc1cccc(Cl)c1)C1CCCN(C2=NS(=O)(=O)c3ccccc32)C1 (stereo unspecified)	4	0%	/	4%	?	0%
COc1ccc(N2CCN(c3ncnc4scc(-c5ccc(C)cc5)c34)CC2)cc1	-2	-4%	14%	26%	25µM*	-22%
CCOc1ccc(NC(=O)Cn2c(CCC(=O)O)ccc2-c2ccc(C)cc2)cc1	/	/	/	9%	-36%[59 µM]	/
CC1CCc2c(C(=O)NCC3CCCO3)csc2C1 (stereo unspecified)	1	1%	-1%	-2%	89µM*	1%
Cc1ccc(NC(=O)CNc2ccccc2N2CCCC2=O)cc1S(=O)(=O)N1CCCCC1	0	1%	/	3%	3.2µM*	-3%
NC(=O)c1cc(N2C(=O)C=CC2=O)ccc1Cl	1	0%	8.9µM*	20µM*	1.3µM*	21µM*
O=C(NCCCN1CCN(CCCNC(=O)c2ccccc2F)CC1)c1ccccc1F	1	3%	3%	3%	4%[59 µM]	0%
Cn1cnnc1SC1CCCCC1NS(=O)(=O)c1ccc(Cl)cc1 (stereo unspecified)	-1	3%	10%	14%	13µM*	1%
C=CCNc1ccc(N2C(=O)C3CCC(C)CC3C2=O)cc1[N+](=O)[O-] (stereo unspecified)	/	-4%	0%	/	50µM*	/
SMILES	CCT chaperon mod	MmCpn inh	Sfp PPTase inh	VDR inhibitor	G9a inh	PLK1 PBD inh
CCNC(=S)N/N=C/c1cc(C)n(-c2ccc(Cl)cc2)c1C	-6	-1%	?	-17%	?	-5%
CSc1ccc(CN(C)CC(=O)Nc2c(F)cccc2F)cc1	-5	-1%	?	-14%	6.3µM*	-13%
COc1cccc(N2CCN(C(=O)Cn3c(-c4cccs4)cc4ccccc43)CC2)c1	/	/	/	7%	-33%[59 µM]	/
COc1cc(OC)c(OC)cc1CNCc1ccco1	-1	-2%	-14%	-12%	28µM*	-13%
COc1ccccc1/C=N/NC(=O)c1ccc(-c2ccccc2)cc1	-1	1%	-4%	6%	-8%	30µM*
COc1ccc(C(=O)C2CCCN(C(=O)c3ccc(CSC)o3)C2)cc1F (stereo unspecified)	-1	1%	?	?	32µM*	-11%
Cc1ccc(-n2c(SCC(=O)c3c(N)n(C)c(=O)n(C)c3=O)nc3sc4c(c3c2=O)CCCC4)c(C)c1	-1	0%	56µM*	-3%	?	-1%
CCOc1ccc(Nc2nnc(-n3nc(C)cc3C)c3ccccc23)cc1	/	/	/	21%	8%[59 µM]	/
Brc1cccc(CSc2nnc(-c3ccncc3)o2)c1	0	-1%	9%	-17%	45µM*	-19%
C=COCCNC(=S)Nc1cccc(Cl)c1	1	-4%	18%	-15%	6%	-1%
CCN(/C(N)=N/c1nc(C)cc(C)n1)c1ccccc1	-2	-1%	17%	?	22%[59 µM]	27µM*
O=C(NC1CCCCC1)C(c1cccnc1)N(CCc1ccccc1)C(=O)Cc1cccs1 (stereo unspecified)	-2	-17%	17%	?	4%[59 µM]	27µM*
O=[N+]([O-])c1ccccc1S(=O)(=O)N1CCN(c2nc(-c3ccccc3)nc3ccccc23)CC1	/	/	/	-10%	/	/
Cc1ccc(-n2c(CC#N)n[nH]c2=S)c(C)c1	1	2%	-29%	7%	22µM*	-3%
Cc1nc(N2CCCC2)c2c(C(=O)Nc3ccc(C)c(Cl)c3)c(C)oc2n1	/	/	/	8%	-6%[59 µM]	/
NC(=NC1C2CC3CC(C2)CC1C3)Nc1ccc(I)cc1 (stereo unspecified)	/	/	29%	7%	28µM*!	/
CCCNC(=O)Cn1nc(-c2ccc(C)c(C)c2)c2cnc3ccc(F)cc3c21	/	/	/	1%	-3%[59 µM]	/
Cc1ccccc1C(=O)NC(=S)Nc1sc2c(c1C#N)CCC(C)C2 (stereo unspecified)	-1	-6%	-23%	-12%	/	19µM*

Source: PubChem
